The supplement of paper PMC11732987, “Enantioselective OTUD7B fragment discovery through chemoproteomics screening and high-throughput optimisation” (Communications Chemistry, 2025)

Tests used:
Experiment in all cases: log2 ratio of Biotin-Ahx-Ub-VS probe labelling (fragment/DMSO); higher = less target engagement (more negative = stronger competition), active = hit call of the paper (q ≤ 0.05, log2 ratio ≤ -1)
Details in all cases: compound concentration: 200 uM; treatment time: 3 h
[1] = biological target: T1, USP19 (UniProt O94966)
T1 sequence (whole entry): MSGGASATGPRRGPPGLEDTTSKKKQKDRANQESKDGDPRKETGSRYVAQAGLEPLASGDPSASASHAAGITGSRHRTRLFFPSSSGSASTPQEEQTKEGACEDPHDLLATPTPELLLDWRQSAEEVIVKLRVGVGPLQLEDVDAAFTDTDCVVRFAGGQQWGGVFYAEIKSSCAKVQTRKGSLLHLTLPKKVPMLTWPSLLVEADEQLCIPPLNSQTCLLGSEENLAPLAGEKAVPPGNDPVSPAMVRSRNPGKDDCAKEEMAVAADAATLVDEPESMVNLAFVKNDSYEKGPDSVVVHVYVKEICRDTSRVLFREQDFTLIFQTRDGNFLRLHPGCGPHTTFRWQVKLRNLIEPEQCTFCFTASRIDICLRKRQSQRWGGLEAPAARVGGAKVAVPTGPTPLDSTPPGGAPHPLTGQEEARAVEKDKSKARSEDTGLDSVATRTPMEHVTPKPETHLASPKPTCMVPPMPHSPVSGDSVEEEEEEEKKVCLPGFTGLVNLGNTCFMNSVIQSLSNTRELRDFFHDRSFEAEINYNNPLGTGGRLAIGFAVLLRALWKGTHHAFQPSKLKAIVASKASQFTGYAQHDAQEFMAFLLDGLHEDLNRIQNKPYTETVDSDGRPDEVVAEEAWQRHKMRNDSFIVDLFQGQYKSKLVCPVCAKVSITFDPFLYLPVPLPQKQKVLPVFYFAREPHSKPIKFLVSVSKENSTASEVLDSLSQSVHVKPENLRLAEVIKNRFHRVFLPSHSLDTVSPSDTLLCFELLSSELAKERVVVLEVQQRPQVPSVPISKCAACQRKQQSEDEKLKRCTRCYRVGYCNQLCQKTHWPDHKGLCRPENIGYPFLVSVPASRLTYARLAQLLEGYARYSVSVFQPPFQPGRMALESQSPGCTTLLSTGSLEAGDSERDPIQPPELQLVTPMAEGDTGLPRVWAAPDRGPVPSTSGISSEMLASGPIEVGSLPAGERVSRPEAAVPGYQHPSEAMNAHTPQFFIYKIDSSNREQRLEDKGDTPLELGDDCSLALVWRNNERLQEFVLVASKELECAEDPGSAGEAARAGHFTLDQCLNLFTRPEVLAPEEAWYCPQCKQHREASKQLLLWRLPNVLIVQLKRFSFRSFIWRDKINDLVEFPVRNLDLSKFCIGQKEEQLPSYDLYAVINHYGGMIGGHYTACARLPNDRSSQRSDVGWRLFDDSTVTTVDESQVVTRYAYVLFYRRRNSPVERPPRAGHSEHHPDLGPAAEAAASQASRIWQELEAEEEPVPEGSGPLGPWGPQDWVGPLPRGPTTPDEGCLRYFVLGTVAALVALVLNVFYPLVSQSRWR
Method in brief: (§1)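 Triplicate samples of HEK293T lysate, 495 µg each, received fragment at 200 µM or vehicle for 3 h, followed by Biotin-Ahx-Ub-VS (0.5 µM final) for 1 h. After NeutrAvidin enrichment of labelled DUBs and LysC/trypsin digestion, peptides were run by diaPASEF LC-MS/MS. The values are average log2 fragment/vehicle ratios from global-median-normalised Spectronaut label-free quantities, tested by unpaired t-test on proteins having ≥2 unique peptides.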

[2] = biological target: USP24 (UniProt Q9UPU5)
Method in brief: as §1

[3] = biological target: T2, USP25 (UniProt Q9UHP3)
T2 sequence (whole entry): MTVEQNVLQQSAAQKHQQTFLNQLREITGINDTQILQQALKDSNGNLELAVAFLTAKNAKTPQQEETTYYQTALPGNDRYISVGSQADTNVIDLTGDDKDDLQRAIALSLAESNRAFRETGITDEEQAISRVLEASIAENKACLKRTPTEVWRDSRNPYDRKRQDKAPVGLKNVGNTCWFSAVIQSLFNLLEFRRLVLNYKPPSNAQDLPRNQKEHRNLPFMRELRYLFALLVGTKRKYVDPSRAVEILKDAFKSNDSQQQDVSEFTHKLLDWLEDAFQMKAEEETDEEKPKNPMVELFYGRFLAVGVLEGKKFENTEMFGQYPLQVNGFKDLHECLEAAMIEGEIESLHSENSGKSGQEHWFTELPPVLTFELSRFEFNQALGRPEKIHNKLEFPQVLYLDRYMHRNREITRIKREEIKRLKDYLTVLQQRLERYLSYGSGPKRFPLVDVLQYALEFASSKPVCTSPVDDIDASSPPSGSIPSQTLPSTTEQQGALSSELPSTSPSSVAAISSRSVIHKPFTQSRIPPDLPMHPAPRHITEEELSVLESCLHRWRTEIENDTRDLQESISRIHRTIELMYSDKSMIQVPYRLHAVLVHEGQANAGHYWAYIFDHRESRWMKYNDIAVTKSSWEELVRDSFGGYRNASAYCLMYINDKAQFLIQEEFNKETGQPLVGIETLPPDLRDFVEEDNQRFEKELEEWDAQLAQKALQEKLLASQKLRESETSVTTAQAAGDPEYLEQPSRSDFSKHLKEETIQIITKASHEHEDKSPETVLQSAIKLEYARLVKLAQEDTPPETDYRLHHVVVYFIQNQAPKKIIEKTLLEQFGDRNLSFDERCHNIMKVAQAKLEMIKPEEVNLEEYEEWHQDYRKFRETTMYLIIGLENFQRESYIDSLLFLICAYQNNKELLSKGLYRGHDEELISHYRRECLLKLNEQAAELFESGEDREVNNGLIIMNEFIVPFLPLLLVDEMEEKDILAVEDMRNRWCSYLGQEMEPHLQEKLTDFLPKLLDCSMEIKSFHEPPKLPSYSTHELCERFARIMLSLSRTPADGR
Method in brief: as §1

[4] = biological target: T3, USP28 (UniProt Q96RU2)
T3 sequence (whole entry): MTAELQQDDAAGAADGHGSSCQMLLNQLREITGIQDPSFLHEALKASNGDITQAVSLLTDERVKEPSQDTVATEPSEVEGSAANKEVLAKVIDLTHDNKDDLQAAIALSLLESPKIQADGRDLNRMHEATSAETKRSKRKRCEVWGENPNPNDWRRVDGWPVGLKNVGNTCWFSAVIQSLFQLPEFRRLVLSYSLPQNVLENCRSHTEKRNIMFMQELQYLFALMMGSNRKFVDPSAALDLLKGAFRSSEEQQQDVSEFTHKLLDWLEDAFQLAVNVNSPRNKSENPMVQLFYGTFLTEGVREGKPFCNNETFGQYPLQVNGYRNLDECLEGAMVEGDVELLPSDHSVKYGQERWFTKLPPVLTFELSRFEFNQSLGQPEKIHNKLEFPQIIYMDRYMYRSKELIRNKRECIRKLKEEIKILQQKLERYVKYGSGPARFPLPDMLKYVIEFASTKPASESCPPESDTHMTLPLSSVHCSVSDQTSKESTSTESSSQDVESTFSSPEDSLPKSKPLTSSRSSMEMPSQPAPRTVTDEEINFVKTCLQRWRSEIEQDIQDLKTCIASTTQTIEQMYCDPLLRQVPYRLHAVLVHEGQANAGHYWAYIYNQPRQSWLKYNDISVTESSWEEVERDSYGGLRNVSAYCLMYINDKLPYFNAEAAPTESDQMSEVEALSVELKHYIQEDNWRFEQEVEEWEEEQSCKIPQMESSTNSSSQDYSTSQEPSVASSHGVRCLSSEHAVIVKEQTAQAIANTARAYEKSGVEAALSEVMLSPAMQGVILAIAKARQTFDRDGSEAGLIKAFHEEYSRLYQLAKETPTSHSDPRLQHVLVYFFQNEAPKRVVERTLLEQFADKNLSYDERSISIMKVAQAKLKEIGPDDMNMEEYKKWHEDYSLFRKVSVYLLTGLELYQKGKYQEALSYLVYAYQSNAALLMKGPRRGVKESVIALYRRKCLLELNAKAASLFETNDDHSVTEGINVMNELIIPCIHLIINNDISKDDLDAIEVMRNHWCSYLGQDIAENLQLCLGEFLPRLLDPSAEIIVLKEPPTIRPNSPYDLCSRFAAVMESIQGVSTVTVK
Method in brief: as §1

Measured: log2 ratio of Biotin-Ahx-Ub-VS probe labelling

Sequence of USP24 (Q9UPU5 whole entry): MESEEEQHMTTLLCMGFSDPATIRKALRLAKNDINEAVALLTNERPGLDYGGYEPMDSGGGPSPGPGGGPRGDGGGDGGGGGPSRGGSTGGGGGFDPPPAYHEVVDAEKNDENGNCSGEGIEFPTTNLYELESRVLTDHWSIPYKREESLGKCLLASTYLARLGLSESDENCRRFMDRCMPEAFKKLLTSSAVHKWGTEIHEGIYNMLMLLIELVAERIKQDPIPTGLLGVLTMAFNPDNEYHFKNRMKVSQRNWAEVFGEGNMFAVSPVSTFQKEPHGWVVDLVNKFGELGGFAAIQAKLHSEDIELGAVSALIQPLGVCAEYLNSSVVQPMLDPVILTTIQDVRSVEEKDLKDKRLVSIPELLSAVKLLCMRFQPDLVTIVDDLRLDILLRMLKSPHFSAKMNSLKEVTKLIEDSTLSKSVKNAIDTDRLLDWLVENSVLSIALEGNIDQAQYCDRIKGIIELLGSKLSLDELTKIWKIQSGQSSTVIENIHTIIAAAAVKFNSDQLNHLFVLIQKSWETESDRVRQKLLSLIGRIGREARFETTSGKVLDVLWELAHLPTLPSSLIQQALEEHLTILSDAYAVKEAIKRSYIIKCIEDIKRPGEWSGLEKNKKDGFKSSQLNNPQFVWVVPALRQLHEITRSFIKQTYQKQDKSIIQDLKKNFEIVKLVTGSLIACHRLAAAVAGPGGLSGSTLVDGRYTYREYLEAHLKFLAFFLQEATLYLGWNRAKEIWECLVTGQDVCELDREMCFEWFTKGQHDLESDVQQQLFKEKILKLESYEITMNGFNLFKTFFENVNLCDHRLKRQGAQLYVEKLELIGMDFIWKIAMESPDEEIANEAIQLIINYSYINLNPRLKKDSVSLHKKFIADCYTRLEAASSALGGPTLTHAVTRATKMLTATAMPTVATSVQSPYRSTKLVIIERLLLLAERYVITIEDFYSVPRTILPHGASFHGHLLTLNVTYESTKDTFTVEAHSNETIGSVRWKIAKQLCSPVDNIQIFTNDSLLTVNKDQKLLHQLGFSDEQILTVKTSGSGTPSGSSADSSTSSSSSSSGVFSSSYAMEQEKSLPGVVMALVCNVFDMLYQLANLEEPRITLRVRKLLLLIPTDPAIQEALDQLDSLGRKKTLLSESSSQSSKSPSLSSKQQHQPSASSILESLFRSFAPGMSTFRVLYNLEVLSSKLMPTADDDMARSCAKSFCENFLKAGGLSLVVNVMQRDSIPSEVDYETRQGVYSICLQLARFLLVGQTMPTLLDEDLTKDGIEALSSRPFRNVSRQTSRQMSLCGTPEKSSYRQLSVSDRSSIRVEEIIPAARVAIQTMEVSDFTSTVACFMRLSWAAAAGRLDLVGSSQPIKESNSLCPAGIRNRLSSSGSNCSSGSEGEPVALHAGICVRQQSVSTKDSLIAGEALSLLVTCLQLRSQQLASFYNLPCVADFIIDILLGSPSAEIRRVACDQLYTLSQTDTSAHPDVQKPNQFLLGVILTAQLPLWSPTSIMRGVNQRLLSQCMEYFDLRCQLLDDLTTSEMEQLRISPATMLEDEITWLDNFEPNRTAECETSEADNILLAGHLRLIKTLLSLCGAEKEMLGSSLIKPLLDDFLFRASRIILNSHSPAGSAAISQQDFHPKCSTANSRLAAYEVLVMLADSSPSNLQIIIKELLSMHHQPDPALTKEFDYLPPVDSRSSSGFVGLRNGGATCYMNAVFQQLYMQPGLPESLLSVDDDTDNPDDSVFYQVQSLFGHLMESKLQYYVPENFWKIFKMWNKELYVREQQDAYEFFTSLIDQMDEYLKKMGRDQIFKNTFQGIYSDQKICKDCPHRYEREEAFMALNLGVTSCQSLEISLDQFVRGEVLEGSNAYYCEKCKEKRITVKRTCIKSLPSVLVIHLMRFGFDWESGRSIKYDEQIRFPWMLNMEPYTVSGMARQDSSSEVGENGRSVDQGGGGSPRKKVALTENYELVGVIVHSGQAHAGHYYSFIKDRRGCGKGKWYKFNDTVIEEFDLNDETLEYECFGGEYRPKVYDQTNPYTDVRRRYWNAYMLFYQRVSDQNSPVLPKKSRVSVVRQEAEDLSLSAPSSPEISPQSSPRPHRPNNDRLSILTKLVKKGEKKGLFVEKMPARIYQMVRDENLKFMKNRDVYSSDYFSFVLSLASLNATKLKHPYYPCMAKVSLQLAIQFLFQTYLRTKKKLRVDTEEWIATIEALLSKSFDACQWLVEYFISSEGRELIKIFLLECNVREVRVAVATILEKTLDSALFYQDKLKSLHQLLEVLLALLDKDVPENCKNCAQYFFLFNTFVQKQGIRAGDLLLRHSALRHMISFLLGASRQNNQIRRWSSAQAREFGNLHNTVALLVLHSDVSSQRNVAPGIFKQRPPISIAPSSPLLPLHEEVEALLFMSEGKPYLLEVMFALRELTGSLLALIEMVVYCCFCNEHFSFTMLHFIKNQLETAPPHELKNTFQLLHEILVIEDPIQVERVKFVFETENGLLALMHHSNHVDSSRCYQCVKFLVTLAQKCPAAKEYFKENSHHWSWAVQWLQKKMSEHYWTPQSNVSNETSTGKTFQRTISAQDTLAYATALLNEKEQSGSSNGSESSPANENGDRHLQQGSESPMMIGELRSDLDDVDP

O=C(CCl)Nc1ccc(F)cc1F
inactive: [1] -0.101 | [2] -0.312 | [3] -0.265 | [4] -0.838
